Screening data (PubChem BioAssay)
Rows were chosen to be rich in hits. Some 4.2% of all compounds tested hit in one or more screens of this group.
BJeLR viability: BJeLR cell viability loss; inhibition, % (test concentration not listed); 300,000 compounds, 0.17% hits; BJeLR (HRASV12) viability, CellTiter-Glo ATP luminescence, 48 h; in the data active means inhibition above about 50%
Mtb FBA inh: inhibits M. tuberculosis FBA enzyme; 360,000 compounds, 2.3% hits; purified M. tuberculosis FBA, fluorescence read-out; inhibition, % at 1 µM; P9WQA3; in the data active means inhibition above about 27%
PrPC TRFRET: inhibitors of human cell surface prion protein PrPC. 370,000 compounds, 0.43% hits. inhibition, % at 13.8 µM. P04156. AID 720596. TR-FRET read-out; in the data active means inhibition above about 24%
RecA splice inh: inhibitors of M. tuberculosis RecA intein splicing. P9WHJ3. cell-free RecA intein splicing, fluorescence. inhibition, % (test concentration not listed). 290,000 compounds, 0.75% hits. AID 2221; in the data active means inhibition above about 30%
Target sequence (P9WHJ3 whole entry, looked up, canonical isoform): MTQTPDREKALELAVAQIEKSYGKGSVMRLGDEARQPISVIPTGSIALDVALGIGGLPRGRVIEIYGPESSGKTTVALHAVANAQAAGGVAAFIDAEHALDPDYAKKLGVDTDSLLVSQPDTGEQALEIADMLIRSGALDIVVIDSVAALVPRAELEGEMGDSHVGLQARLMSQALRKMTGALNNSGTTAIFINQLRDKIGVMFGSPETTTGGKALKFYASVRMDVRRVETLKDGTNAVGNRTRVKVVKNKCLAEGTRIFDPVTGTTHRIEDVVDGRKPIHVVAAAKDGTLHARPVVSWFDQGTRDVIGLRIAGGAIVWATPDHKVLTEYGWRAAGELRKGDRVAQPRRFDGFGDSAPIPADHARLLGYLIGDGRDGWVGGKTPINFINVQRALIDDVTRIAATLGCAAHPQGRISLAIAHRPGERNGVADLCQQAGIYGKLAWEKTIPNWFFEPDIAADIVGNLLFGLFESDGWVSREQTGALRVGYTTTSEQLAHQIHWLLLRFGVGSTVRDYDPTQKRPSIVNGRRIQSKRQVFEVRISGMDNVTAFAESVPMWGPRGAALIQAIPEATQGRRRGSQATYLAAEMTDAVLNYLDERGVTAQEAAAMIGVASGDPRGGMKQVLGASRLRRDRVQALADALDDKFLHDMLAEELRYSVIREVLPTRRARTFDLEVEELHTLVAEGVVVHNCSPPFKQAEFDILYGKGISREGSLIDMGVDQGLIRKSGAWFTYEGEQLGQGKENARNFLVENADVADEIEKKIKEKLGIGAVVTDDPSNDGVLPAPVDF
GDH-TPI inh: counter-screen for M. tuberculosis FBA inhibitors: GDH-TPI coupled enzymes; inhibition, % at 4.8 µM; AID 588335; GDH-TPI coupled enzyme counterscreen, NADH absorbance; 360,000 compounds, 1.2% hits; in the data active means inhibition above about 30%
Of the large screens only hits and unclear results are named; the others gave an inactive call; ! = a repeat was not active.

COC(=O)C1=C(C)N(Cc2ccccc2C(F)(F)F)C(=NCc2ccc3c(c2)OCO3)NC1c1ccccc1 (centres undefined)	none (no result: BJeLR viability, Mtb FBA inh, RecA splice inh, GDH-TPI inh)
O=C(c1cccc(NS(=O)(=O)c2cccc([N+](=O)[O-])c2)c1)N1CCOCC1	Mtb FBA inh 156
COCCNC(=O)/C(C#N)=C1\N=C(NC(=O)c2ccco2)c2ccccc21	GDH-TPI inh 45 (no result: BJeLR viability, RecA splice inh)
CC/C(=N/NC(=O)c1ccccc1O)c1c(C)[nH]n(-c2ccccc2)c1=O	GDH-TPI inh 31
Cc1cccc(CCNC(=O)c2ccc(Sc3ccccc3Cl)c([N+](=O)[O-])c2)c1	none (no result: BJeLR viability, Mtb FBA inh, RecA splice inh, GDH-TPI inh)
Cc1c(NC(=S)N/N=C/C=C/c2ccccc2)c(=O)n(-c2ccccc2)n1C	GDH-TPI inh 62
COc1ccccc1CNC(=O)C[C@H]1CC[C@H]2[C@@H](COc3ccc(NC(=O)Nc4ccccc4)cc3C(=O)N2C)O1	none (no result: BJeLR viability, Mtb FBA inh, RecA splice inh, GDH-TPI inh)
CC1CN(c2oc(-c3cccs3)nc2C#N)CC(C)O1 (centres undefined)	Mtb FBA inh active
CC(C)CNC(=O)OCc1cn(Cc2cc(F)ccc2F)nn1	none (no result: BJeLR viability, Mtb FBA inh, RecA splice inh, GDH-TPI inh)
Cc1cc(C(F)(F)F)c2c(C)nn(CCc3nn[nH]n3)c2n1	none
Cc1ccc(-c2nnc(SCC(=O)Nc3ccc(Oc4ccccc4)cc3)n2-c2ccc(Cl)cc2)cc1	none (no result: BJeLR viability, Mtb FBA inh, RecA splice inh, GDH-TPI inh)
COc1ccccc1C(=O)N/N=C(\C)CC(=O)Nc1ccccn1	none
O=C(C=Cc1ccccc1)c1cccs1	GDH-TPI inh 34.4 (no result: BJeLR viability, RecA splice inh)
COc1cccc(/C=N/NC(=O)N/N=C/c2cccc(OC)c2O)c1O	none (no result: RecA splice inh)
COc1cc(C(=O)Nc2ccc(-c3nc4cc(C)ccc4o3)c(O)c2)cc(OC)c1OC	GDH-TPI inh 34
Cc1nc2ccccn2c1C(=O)NCCCN1CCOCC1	none
CCOc1ccc(-n2ccc(=O)c(C(=O)Nc3ccc(S(=O)(=O)Nc4nccs4)cc3)n2)cc1	GDH-TPI inh 33
CCOC(=O)Nc1ccc2c(COC(=O)CNS(=O)(=O)c3ccc(NC(C)=O)cc3)cc(=O)oc2c1	Mtb FBA inh 160
CCc1c(-c2ccc(F)cc2F)ncn1CCc1ccccc1OC	none (no result: BJeLR viability, Mtb FBA inh, RecA splice inh, GDH-TPI inh)
Cc1[nH]n(-c2ccccc2)c(=O)c1/C=C1/C=c2ccccc2=N1	RecA splice inh 34.5
C/C(CC(=O)Nc1ccc(Cl)cc1)=N\NC(=O)C(=O)N1CCCCC1	RecA splice inh 77.8 (no result: BJeLR viability)
CC(=O)Oc1ccc2c(=O)oc(-c3ccccc3)nc2c1	none
O=C(c1cscn1)N1CCC(Oc2cccnc2)CC1	none (no result: BJeLR viability, Mtb FBA inh, RecA splice inh, GDH-TPI inh)
C/C(=N\NC(=O)c1ccc(Cl)cc1)c1cccs1	GDH-TPI inh 41
COc1ccc(-n2ncc3c2CC(C)(C)CC3NC(=O)C2=CC(=O)CC(C)(C)O2)cc1 (centres undefined)	Mtb FBA inh 152.8
CC(C)c1cc(NCCOCCO)n2c(nc3ccccc32)c1C#N	Mtb FBA inh active
CN(c1ccccc1)c1ccc(/C=N/N2CCOCC2)cc1	GDH-TPI inh 31
O=C(CN1CCN(Cc2ccccc2)CC1)N/N=C\C=C/c1ccco1	GDH-TPI inh 43
C#CCN1CC(N(C)CCOC(=O)c2cccs2)CS1(=O)=O (centres undefined)	none (no result: BJeLR viability, Mtb FBA inh, RecA splice inh, GDH-TPI inh)
Cc1cccc(CS(=O)(=O)Cc2ccc(C(=O)NC(C)c3ccccc3)o2)c1 (centres undefined)	none
C=CCN(C(=O)[C@@H](C)[C@@H](O)c1ccc2ccccc2c1)c1ccccc1	none (no result: BJeLR viability, Mtb FBA inh, RecA splice inh, GDH-TPI inh)
O=S(=O)(Nc1nc2ccccc2nc1NCc1ccco1)c1cccs1	GDH-TPI inh 32
O=C(O)COc1ccccc1/C=N/NC(=O)c1ccc(F)cc1	GDH-TPI inh 46.3
CC(=O)c1sc2nc(-c3cccs3)cc(C(F)(F)F)c2c1N	Mtb FBA inh active
CCCCCCCCN1C(=O)[C@@H](CC(=O)NCC23CC4CC(CC(C4)C2)C3)C[C@@]2(C(=O)OC)C1=C[C@H](C1CCCC1)O[C@@H]2C	none (no result: BJeLR viability, Mtb FBA inh, RecA splice inh, GDH-TPI inh)
COC(=O)c1ccc(Cn2ccc3ccc(-c4ccc5ccn(Cc6ccc(OC)cc6)c5c4)cc32)cc1	none (no result: BJeLR viability, Mtb FBA inh, RecA splice inh, GDH-TPI inh)
NS(=O)(=O)c1ccc(N=Nc2c(O)[nH]c(=S)[nH]c2=O)cc1	RecA splice inh 34
COc1cc(/C=N/NC(=O)c2sc(N)c(C#N)c2C)cc(Br)c1O	GDH-TPI inh 38
COc1ccc2c(c1)N=C(c1[nH]c3ccccc3c1CCN1C(=O)c3ccccc3C1=O)[C@]2(O)CCN1C(=O)c2ccccc2C1=O	none (no result: BJeLR viability, Mtb FBA inh, RecA splice inh, GDH-TPI inh)
COc1ccc(/C=C/C(=O)Nc2ccc3c(c2)CCC3)cc1OC	none
CCOC(=O)[C@]12CCCC=C1N(Cc1ccc(OC)cc1)C(=O)[C@@H]2CC(=O)NCCCOC	none (no result: BJeLR viability, Mtb FBA inh, RecA splice inh, GDH-TPI inh)
COCCNC(=O)/C(C#N)=C/c1c(N2CCN(C)CC2)nc2ccccn2c1=O	Mtb FBA inh 192.5
COc1ccc(/C=N/Nc2nc(C(=O)O)cs2)cc1	GDH-TPI inh 34
COc1ccc(C2=Nn3c(nnc3-c3ccco3)SC2)cc1OC	GDH-TPI inh 37
Cc1c(C(=O)/C=C/N(C)C)nnn1-c1ccc(Cl)cc1C#N	GDH-TPI inh 46
C[C@H](O)[C@@H]1C(=O)N2CCc3c([nH]c4c(-c5ccccc5)cccc34)[C@@H]2C[C@@H]1N(C)C(=O)c1ccccc1F	none (no result: BJeLR viability, Mtb FBA inh, RecA splice inh, GDH-TPI inh)
O=[N+]([O-])c1ccc(-c2nc(Cl)c3c(n2)CCCC3)o1	GDH-TPI inh 32 (no result: BJeLR viability, RecA splice inh)
COc1ccc(Cn2cc(CN3[C@H](Cc4ccccc4)COc4cc(Br)ccc4S3(=O)=O)nn2)cc1	none (no result: BJeLR viability, Mtb FBA inh, RecA splice inh, GDH-TPI inh)
CCOC(=O)c1nnn(-c2ccccc2C#N)c1C	none
CCOC(=O)c1c(NC(=O)CSc2nc3cc(Cl)ccc3s2)sc(C(C)=O)c1C	none (no result: Mtb FBA inh, GDH-TPI inh)
Cc1cc2nc(-c3cccnc3SCC(=O)NC(C)C)[nH]c2cc1C	none
CCOC(=O)c1sc2c(c1C)C(c1cccs1)C1=C(CCCC1=O)N2 (centres undefined)	Mtb FBA inh active
CS(=O)(=O)c1ccc(C(=O)OCC#CCSc2nnc(-c3cccc4ccccc34)o2)cc1	none (no result: BJeLR viability, Mtb FBA inh, RecA splice inh, GDH-TPI inh)
O=C(/C=C/c1ccccc1)c1ccc2c(c1)OCCCCO2	none
CCCC(NC(=O)COc1cc2c(c3oc(=O)cc(C)c13)CCC(C)(C)O2)C(=O)O (centres undefined)	Mtb FBA inh 128
CS(=O)(=O)Nc1cccc(C2=NN(C(=O)CCC(=O)O)C(c3cccs3)C2)c1 (centres undefined)	none
CCC(NC(=O)COc1cc2c(c3oc(=O)c(C)c(C)c13)CCC(C)(C)O2)C(=O)O (centres undefined)	Mtb FBA inh active
CSc1ccc(/C=C2\CCn3c2nc2cc(C(=O)O)ccc2c3=O)cc1	GDH-TPI inh 63
Cc1ccc(S(=O)(=O)NN2C(=O)c3ccccc3NC2c2ccccc2F)cc1 (centres undefined)	none
Cn1c(CC(=O)Nc2ccc(Cl)c(Cl)c2)n[nH]c1=S	Mtb FBA inh 55 (no result: BJeLR viability)
O=c1c2ccccc2sc2ccc(C#CC3(O)CCCCC3)cc12	none
COc1cc(/C=C/C(=O)NC(=O)c2ccccc2O)ccc1O	GDH-TPI inh 40
O=c1[nH]c(NCCCO)nc2c1C1(CCCC1)Cc1ccccc1-2	Mtb FBA inh 183.8
Cc1nc(N)sc1C(=O)N/N=C/c1c[nH]c2ccccc12	GDH-TPI inh 56.5
COCc1[nH]nc2c1C(c1cccc(OC)c1)C(C#N)=C(N)O2 (centres undefined)	RecA splice inh 57
COc1ccc(-c2c(C#Cc3ccsc3)c3cc(-c4ccc5[nH]ccc5c4)ccc3n2C)cc1	GDH-TPI inh 47 (no result: BJeLR viability, RecA splice inh)
C[N+]1=C2N[C@@H](c3ccccc3)CC(=O)N2/C(=C\c2ccccc2)[C@@H]1Cc1ccccc1	none (no result: BJeLR viability, Mtb FBA inh, RecA splice inh, GDH-TPI inh)
COc1ccc(/C=N\NC(=O)c2ccccc2)cc1COc1ccc(F)cc1	none
